Sampled rows, rich in hits. Any-hit rate of the full collection: about 19%.
IL-1B inflam inh – inhibitors of inflammasome signaling (IL-1 beta secretion). AID 743279. THP-1 LPS/ATP IL-1B secretion, AlphaLISA, 16 h; active compounds read low. activity change, % at 57.5 µM. 360,000 tested, 4.7% active; in the data active means activity change below about -50%; inconclusive means mostly about -30% to -49%; further: on the % scale 0 is the no-effect control and ±100 the full control effect
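THP-1 cells pretreated 1 hr with compounds (up to 57.5 uM final), then stimulated with LPS (250 ng/mL final) plus ATP (1.25 mM final); secreted IL-1B measured by AlphaLISA after 16 hr, decreased signal indicating inhibition.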
BCR signal inh – chronic active BCR signaling inhibition; Potency, µM (titrated, usually from 46.1 µM), for inactives: at the highest dose activity change, negative = inhibition, hits mostly inhibitors; 340,000 tested, 0.05% active; ABC-DLBCL IkBa-CBG/CBR reporter, luminescence ratio, 4 h; active means well fitted inhibition curve with a large enough effect in the signal ratio, with a control signal flat, not every such curve was filed as active; inconclusive means small, poorly fitted or top-dose-only effect, or effect the other way, or a change in a side signal; the % refers to the signal ratio;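 further: potency means the concentration at half of the fitted maximal effect; plate controls were basal doxycycline-induced cells for no effect and cells given 10 µM MG132 for full effect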
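Compounds up to 46 uM were incubated four hours with TMD8 cells whose green CBG68 luciferase is fused to IkappaBalpha; red CBR luminescence normalised the signal, and concentration-effect curves were fitted to fusion, red and ratio data.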
SW480 rereplic – inducers of DNA re-replication in SW480 colon cancer cells | SW480 DNA re-replication, Hoechst DNA content imaging, 48 h | Potency, µM (doses to about 46.1 µM), for inactives: at the top dose re-replication activation, usual class: activators | 340,000 tested, 1.8% active; further: potency means the concentration at half of the fitted maximal effect; % of control where 0% means no effect; nearly all actives have a fitted effect of over 55% in size
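Readout is total intensity of Hoechst-stained nuclei, excited at 405 nm and collected at 500-530 nm. Compound treatment lasted 48 hr at 37 C in 5% CO2 before staining.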
DT40 TDP1 CPT – DT40-hTDP1 cell growth loss with CPT; chicken DT40 Tdp1-/-;hTDP1 cells + 20 nM CPT, ATP luminescence, 48 h; Potency, µM (series often up to 46.2 µM), inactives show at the top dose activity change, negative = growth inhibition, hits mostly inhibitors; 420,000 tested, 12% active; further: potency means the concentration at half of the fitted maximal effect; on the % scale 0 is the no-effect control and ±100 the full control effect; nearly all actives have a fitted effect of over 55% in size
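Chicken DT40 Tdp1-/- cells complemented with human TDP1, 400 cells/well, exposed to compounds plus 20 nM camptothecin for at least 48 h at 37 C; viability read as ATP content by CellTiter-Glo luminescence.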
MCF10A rereplic – inducers of DNA re-replication in MCF 10A breast cells; MCF 10A DNA re-replication, Hoechst nuclear intensity, 48 h; Potency, µM (top dose mostly 46.1 µM), inactives show at the highest dose activity, positive = re-replication, most hits filed as activators; 350,000 tested, 2.9% active; AID 624296; further: potency means the concentration at half of the fitted maximal effect; % of control where 0% means no effect; nearly all actives have a fitted effect of over 50% in size
TDP1 cell noCPT – qHTS for Inhibitors of human tyrosyl-DNA phosphodiesterase 1 (TDP1): qHTS in cells in absence of CPT; DT40 Tdp1-/- hTDP1 cells, no CPT, ATP luminescence, 48 h; Potency, µM (top dose mostly 46.2 µM), inactives show top-dose activity change, negative = growth inhibition, most hits filed as inhibitors; 420,000 tested, 15% active; AID 686978, 2013; further: potency means the concentration at half of the fitted maximal effect; on the % scale 0 is the no-effect control and ±100 the full control effect; nearly all actives have a fitted effect of over 55% in size
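Growth kinetics read by CellTiter-Glo luminescence after ≥48 hr at 37 °C. Cells: DT40 Tdp1-/- stably carrying human TDP1, 400 per well, compound exposure in the absence of CPT (DMSO vehicle).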
The depositor's hits bear a star; [ ] = remark or other dose. Unless noted, the call rests on the fitted dose curve; in most records, active means well fitted curve in the direction sought with a large enough effect; inconclusive means small, poorly fitted or top-dose-only effect, or another doubt; inactive means no such curve, though single readings can be large; an effect the other way counts as inactive or inconclusive.

Screening CCOC(=O)[C@]12CCC=C1N(Cc1cccc3ccccc13)C(=O)[C@H](CC(=O)N1CCN(C(=O)C3CC3)CC1)C2 returned IL-1B inflam inh -6.9, DT40 TDP1 CPT inconclusive and TDP1 cell noCPT inconclusive.
O=C(c1ccc(S(=O)(=O)c2cccc(Cl)c2)c([N+](=O)[O-])c1)N1CCN(Cc2ccccc2)CC1 was read as IL-1B inflam inh -98.9*, BCR signal inh inconclusive, SW480 rereplic inconclusive, DT40 TDP1 CPT 3.66µM*, MCF10A rereplic 20.6µM* and TDP1 cell noCPT 5.8µM*.
O=C(COc1ccccc1)Nc1cccc(-c2cn3cccnc3n2)c1 was read as IL-1B inflam inh inactive, BCR signal inh -2.5%, SW480 rereplic inconclusive, DT40 TDP1 CPT 20.6µM*, MCF10A rereplic 15.1% and TDP1 cell noCPT inconclusive.
`C=CC[C@H](CC(=O)NCCO)C(=O)N[C@@H](COC(=O)[C@H](CC=C)CC(=O)OC(C)(C)C)Cc1ccccc1` gave IL-1B inflam inh 14.9, BCR signal inh 3.7%, SW480 rereplic -7.1%, DT40 TDP1 CPT inconclusive, MCF10A rereplic -10.4% and TDP1 cell noCPT -20.2%.
Screening CC(=O)c1sc(NC(=O)CCS(=O)(=O)c2ccccc2)nc1C returned IL-1B inflam inh -22.9, BCR signal inh inconclusive, SW480 rereplic 4.61µM*, DT40 TDP1 CPT 5.17µM*, MCF10A rereplic 2.91µM* and TDP1 cell noCPT 5.8µM*.
For Cc1ccc(-c2nc(-c3nccc4ccccc34)oc2-c2ccccc2)cc1 the results were IL-1B inflam inh -5.4, BCR signal inh inconclusive, SW480 rereplic inconclusive, DT40 TDP1 CPT inconclusive, MCF10A rereplic inconclusive and TDP1 cell noCPT 13µM*.
Screening COc1ccccc1Cc1c(-c2ccc(C#N)cc2)nc2c(Cl)cc(C(F)(F)F)cn12 returned IL-1B inflam inh 27.7, DT40 TDP1 CPT 23.1µM* and TDP1 cell noCPT 14.6µM*.
`NC(=S)c1cc2cc(Br)ccc2oc1=O` gave IL-1B inflam inh 15.1, BCR signal inh -11.8%, SW480 rereplic 0.2%, DT40 TDP1 CPT -19.7%, MCF10A rereplic -6.8% and TDP1 cell noCPT -29.0%.
Screening CCCCOCCOCCOCc1cc2c(cc1CCC)OCO2 returned SW480 rereplic -1.4%, DT40 TDP1 CPT inconclusive, MCF10A rereplic 1.1% and TDP1 cell noCPT inconclusive.
Screening Cc1cccc(C)c1NC(=O)C(c1ccccc1F)n1c(=O)c(-c2ccccc2)nc2ccccc21 (configuration not stated) returned IL-1B inflam inh -5.2, DT40 TDP1 CPT inconclusive and TDP1 cell noCPT 20.6µM*.
Screening CCc1nc(-c2ccc(C)c(S(=O)(=O)N3CCN(c4ccc(C(C)=O)cc4)CC3)c2)no1 returned BCR signal inh inconclusive, DT40 TDP1 CPT 13µM* and TDP1 cell noCPT 7.31µM*.
`O=C(NCCc1ccccc1)C1(c2cccs2)CCOCC1` gave BCR signal inh 10.4%, DT40 TDP1 CPT -15.3% and TDP1 cell noCPT -22.9%.
For COc1ccc(NC(=O)CN(C)C(=O)c2ccccc2OCC(=O)Nc2cccc(C(F)(F)F)c2)cc1 the results were IL-1B inflam inh -2.8, BCR signal inh 6.9%, SW480 rereplic -37.8%, DT40 TDP1 CPT inconclusive, MCF10A rereplic -8.7% and TDP1 cell noCPT inconclusive.
Screening C#CCOc1ccc(C2C3=C(CC(C)(C)CC3=O)N(CC(=O)O)C3=C2C(=O)CC(C)(C)C3)cc1OC returned IL-1B inflam inh 8.6, BCR signal inh 7.4%, SW480 rereplic -4.7%, DT40 TDP1 CPT 5.2%, MCF10A rereplic -1.0% and TDP1 cell noCPT -5.9%.
Screening O=C(NCC(c1cccs1)S(=O)(=O)c1cccs1)c1ccc(C(F)(F)F)cc1 (configuration not stated) returned BCR signal inh 0.4%, DT40 TDP1 CPT inconclusive and TDP1 cell noCPT inconclusive.
CC1Cc2ccccc2N1S(=O)(=O)c1cccc(C(=O)Nc2cccnc2)c1 (configuration not stated) was read as IL-1B inflam inh inconclusive, BCR signal inh -0.2%, SW480 rereplic -4.6%, DT40 TDP1 CPT inconclusive, MCF10A rereplic -1.6% and TDP1 cell noCPT inconclusive.
Cc1cccc(OCCSCc2nc3ccccc3[nH]2)c1 was read as IL-1B inflam inh 7.6, BCR signal inh -1.5%, SW480 rereplic -5.5%, DT40 TDP1 CPT 16.4µM*, MCF10A rereplic inconclusive and TDP1 cell noCPT 20.6µM*.
For O=C(NC(Cc1cccc(F)c1)C(=O)O)C1CCCCC1 (configuration not stated) the results were IL-1B inflam inh 20.0, BCR signal inh 7.7%, SW480 rereplic -2.7%, DT40 TDP1 CPT -17.0%, MCF10A rereplic -22.4% and TDP1 cell noCPT 1.7%.
CC(C)c1ccc(Cn2ccc3c4c(N)nc(NC5CC5)nc4ccc32)cc1 was read as DT40 TDP1 CPT 4.73µM* and TDP1 cell noCPT 3.35µM*.
`Cc1cccc(C)c1NC(=O)CSc1ncc2c(n1)-c1ccc(Cl)cc1N(Cc1ccccc1)S2(=O)=O` gave DT40 TDP1 CPT inconclusive and TDP1 cell noCPT 16.4µM*.
CCOc1cc(C(=O)N2CC(=O)Nc3ccc(C)cc3C2c2ccccc2)cc(OCC)c1OCC (configuration not stated) was read as DT40 TDP1 CPT 18.4µM* and TDP1 cell noCPT 20.6µM*.
For CC(C)n1nnnc1C1c2ccccc2C(=O)N1C1CC1 (configuration not stated) the results were IL-1B inflam inh 12.3, DT40 TDP1 CPT -13.8% and TDP1 cell noCPT -3.9%.
`CSc1ncc(C(=O)Nc2ccc(F)cc2F)c(-c2ccccc2)n1` gave DT40 TDP1 CPT -3.0% and TDP1 cell noCPT -18.7%.
`Cn1cc(CN2CCC(n3nccc3NC(=O)Cc3ccccc3)CC2)cn1` gave IL-1B inflam inh -2.0, BCR signal inh 0.3%, SW480 rereplic -3.4%, DT40 TDP1 CPT -3.8%, MCF10A rereplic 1.4% and TDP1 cell noCPT 27.1%.
Cc1cc(C)c(NC(=O)CCN2CCCCC2)c(C)c1 was read as DT40 TDP1 CPT 2.1% and TDP1 cell noCPT 0.8%.

Screening results: PubChem BioAssay, National Center for Advancing Translational Sciences (NCATS)
